# In PubChem BioAssay AID1159580 (chemical genetic matrix, 2015):
# About 2,000 (36%) of roughly 5,500 compounds were called active. About 18% were inconclusive and are not listed. Some of the results follow. Values without a mark were called inactive. Rule as the data show it: active = normalized growth mostly below about 0.91 (no sharp cut-off); inconclusive = no clear call, values can overlap the other calls; inactive = mostly above about 0.92.
# Test: chemical genetic growth profiling, strain panel (AID 1159580);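 also: tested at 20 µM; growth read once vehicle control cultures reached saturation at 30 °C; 1 = growth at the plate median or of vehicle wells; lower values mean less growth of the strain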
# Settings: growth OD
smiles,measurement,setting,value
C/C=C(/C(=C/C)c1ccc(O)cc1)c1ccc(O)cc1,normalized growth,"S. cerevisiae deletion strains, locus YKL009W, strain mrt4, hits give low values",0.81 (active)
same,normalized growth,"S. cerevisiae deletion strains, locus YKL068W, hits give low values",0.961
same,normalized growth,"S. cerevisiae deletion strains, locus YKL085W, strain MDH1 (second series), hits give low values",0.764 (active)
same,normalized growth,"S. cerevisiae deletion strains, locus YKL085W, strain MDH1, hits give low values",0.764 (active)
same,normalized growth,"S. cerevisiae deletion strains, locus YKL160W, strain elf1, hits give low values",0.947
same,normalized growth,"S. cerevisiae deletion strains, locus YKL190W, strain CNB1, hits give low values",0.976
same,normalized growth,"S. cerevisiae deletion strains, locus YKR001C, strain vps1, hits give low values",0.531 (active)
same,normalized growth,"S. cerevisiae deletion strains, locus YKR026C, strain gcn3, hits give low values",0.986
same,normalized growth,"S. cerevisiae deletion strains, locus YKR091W, strain srl3, hits give low values",0.995
same,normalized growth,"S. cerevisiae deletion strains, locus YLL001W, strain dnm1, hits give low values",0.948
same,normalized growth,"S. cerevisiae deletion strains, locus YLL026W, hits give low values",0.969
same,normalized growth,"S. cerevisiae deletion strains, locus YLL041C, strain sdh2, hits give low values",0.965
same,normalized growth,"S. cerevisiae deletion strains, locus YLR027C, strain aat2, hits give low values",0.959
same,normalized growth,"S. cerevisiae deletion strains, locus YLR039C, strain RIC1, hits give low values",0.368 (active)
same,normalized growth,"S. cerevisiae deletion strains, locus YLR058C, strain SHM2, hits give low values",0.759 (active)
same,normalized growth,"S. cerevisiae deletion strains, locus YLR102C, strain apc9, hits give low values",0.991
same,normalized growth,"S. cerevisiae deletion strains, locus YLR113W, strain HOG1, hits give low values",0.985
same,normalized growth,"S. cerevisiae deletion strains, locus YLR221C, strain rsa3, hits give low values",0.982
same,normalized growth,"S. cerevisiae deletion strains, locus YLR258W, strain gsy2, hits give low values",0.996
same,normalized growth,"S. cerevisiae deletion strains, locus YLR262C, strain YPT6 (second series), hits give low values",0.659 (active)
same,normalized growth,"S. cerevisiae deletion strains, locus YLR262C, strain YPT6, hits give low values",0.292 (active)
same,normalized growth,"S. cerevisiae deletion strains, locus YLR268W, strain sec22, hits give low values",0.866 (active)
same,normalized growth,"S. cerevisiae deletion strains, locus YLR320W, strain mms22, hits give low values",0.978
same,normalized growth,"S. cerevisiae deletion strains, locus YLR330W, strain CHS5, hits give low values",0.724 (active)
same,normalized growth,"S. cerevisiae deletion strains, locus YLR342W, strain FKS1 (second series), hits give low values",0.683 (active)
same,normalized growth,"S. cerevisiae deletion strains, locus YLR342W, strain FKS1, hits give low values",0.943
same,normalized growth,"S. cerevisiae deletion strains, locus YLR357W, strain rsc2, hits give low values",0.989
same,normalized growth,"S. cerevisiae deletion strains, locus YLR370C, strain arc18, hits give low values",1
same,normalized growth,"S. cerevisiae deletion strains, locus YLR371W, strain rom2, hits give low values",0.453 (active)
same,normalized growth,"S. cerevisiae deletion strains, locus YLR384C, strain iki3, hits give low values",0.983
same,normalized growth,"S. cerevisiae deletion strains, locus YLR418C, strain cdc73, hits give low values",0.542 (active)
same,normalized growth,"S. cerevisiae deletion strains, locus YML016C, strain PPZ1, hits give low values",0.914 (active)
same,normalized growth,"S. cerevisiae deletion strains, locus YML032C, strain rad52, hits give low values",0.691 (active)
same,normalized growth,"S. cerevisiae deletion strains, locus YML120C, strain ndi1, hits give low values",0.909 (active)
same,normalized growth,"S. cerevisiae deletion strains, locus YML124C, strain tub3, hits give low values",0.971
same,normalized growth,"S. cerevisiae deletion strains, locus YMR058W, strain fet3, hits give low values",0.932
same,normalized growth,"S. cerevisiae deletion strains, locus YMR078C, strain ctf18, hits give low values",0.979
same,normalized growth,"S. cerevisiae deletion strains, locus YMR125W, strain sto1, hits give low values",0.924
same,normalized growth,"S. cerevisiae deletion strains, locus YMR129W, hits give low values",0.986
same,normalized growth,"S. cerevisiae deletion strains, locus YMR205C, strain PFK2, hits give low values",0.958
same,normalized growth,"S. cerevisiae deletion strains, locus YMR223W, strain ubp8, hits give low values",0.745 (active)
same,normalized growth,"S. cerevisiae deletion strains, locus YMR231W, strain pep5, hits give low values",0.975
same,normalized growth,"S. cerevisiae deletion strains, locus YMR263W, strain SAP30, hits give low values",0.851 (active)
same,normalized growth,"S. cerevisiae deletion strains, locus YMR307W, strain GAS1, hits give low values",0.336 (active)
same,normalized growth,"S. cerevisiae deletion strains, locus YNL067W, strain RPL9B, hits give low values",0.863 (active)
same,normalized growth,"S. cerevisiae deletion strains, locus YNL071W, strain lat1, hits give low values",0.906 (active)
same,normalized growth,"S. cerevisiae deletion strains, locus YNL183C, strain NPR1, hits give low values",0.971
same,normalized growth,"S. cerevisiae deletion strains, locus YNL209W, strain ssb2, hits give low values",1
same,normalized growth,"S. cerevisiae deletion strains, locus YNL233W, strain BNI4, hits give low values",0.76 (active)
same,normalized growth,"S. cerevisiae deletion strains, locus YNL248C, strain rpa49, hits give low values",0.951
same,normalized growth,"S. cerevisiae deletion strains, locus YNL250W, strain rad50, hits give low values",0.871 (active)
same,normalized growth,"S. cerevisiae deletion strains, locus YNL271C, strain bni1, hits give low values",0.899 (active)
same,normalized growth,"S. cerevisiae deletion strains, locus YNL298W, strain CLA4, hits give low values",0.629 (active)
same,normalized growth,"S. cerevisiae deletion strains, locus YNL307C, strain MCK1, hits give low values",0.707 (active)
same,normalized growth,"S. cerevisiae deletion strains, locus YNL322C, strain KRE1 (second series), hits give low values",0.985
same,normalized growth,"S. cerevisiae deletion strains, locus YNR049C, strain mso1, hits give low values",0.99
same,normalized growth,"S. cerevisiae deletion strains, locus YNR052C, strain pop2, hits give low values",0.383 (active)
same,normalized growth,"S. cerevisiae deletion strains, locus YOL006C, strain TOP1, hits give low values",0.456 (active)
same,normalized growth,"S. cerevisiae deletion strains, locus YOL012C, strain htz1",1.01
same,normalized growth,"S. cerevisiae deletion strains, locus YOL147C, strain pex11, hits give low values",0.839 (active)
same,normalized growth,"S. cerevisiae deletion strains, locus YOR001W, strain rrp6, hits give low values",0.967
same,normalized growth,"S. cerevisiae deletion strains, locus YOR061W, strain CKA2, hits give low values",0.879 (active)
same,normalized growth,"S. cerevisiae deletion strains, locus YOR069W, strain VPS5, hits give low values",0.896 (active)
same,normalized growth,"S. cerevisiae deletion strains, locus YOR070C, strain gyp1, hits give low values",0.989
same,normalized growth,"S. cerevisiae deletion strains, locus YOR080W, strain dia2, hits give low values",0.97
same,normalized growth,"S. cerevisiae deletion strains, locus YOR083W, strain WHI5, hits give low values",0.929
same,normalized growth,"S. cerevisiae deletion strains, locus YOR106W, strain vam3, hits give low values",0.914
same,normalized growth,"S. cerevisiae deletion strains, locus YOR136W, strain idh2, hits give low values",0.938
same,normalized growth,"S. cerevisiae deletion strains, locus YOR144C, strain elg1, hits give low values",0.86 (active)
same,normalized growth,"S. cerevisiae deletion strains, locus YOR184W, strain ser1, hits give low values",0.609 (active)
same,normalized growth,"S. cerevisiae deletion strains, locus YOR231W, strain MKK1, hits give low values",0.964
same,normalized growth,"S. cerevisiae deletion strains, locus YOR265W, strain rbl2, hits give low values",0.976
same,normalized growth,"S. cerevisiae deletion strains, locus YOR270C, strain vph1, hits give low values",0.911
same,normalized growth,"S. cerevisiae deletion strains, locus YOR290C, strain snf2, hits give low values",0.971
same,normalized growth,"S. cerevisiae deletion strains, locus YOR316C, strain cot1, hits give low values",0.993
same,normalized growth,"S. cerevisiae deletion strains, locus YPL051W, strain arl3, hits give low values",0.956
same,normalized growth,"S. cerevisiae deletion strains, locus YPL078C, strain atp4, hits give low values",0.901
same,normalized growth,"S. cerevisiae deletion strains, locus YPL106C, strain sse1, hits give low values",0.975
same,normalized growth,"S. cerevisiae deletion strains, locus YPL240C, strain hsp82, hits give low values",0.981
same,normalized growth,"S. cerevisiae deletion strains, locus YPL241C, strain CIN2, hits give low values",0.988
same,normalized growth,"S. cerevisiae deletion strains, locus YPL256C, strain CLN2, hits give low values",0.992
same,normalized growth,"S. cerevisiae deletion strains, locus YPR119W, strain clb2, hits give low values",0.981
same,normalized growth,"S. cerevisiae deletion strains, locus YPR141C, strain kar3, hits give low values",0.978
same,normalized growth,"S. cerevisiae deletion strains, locus YPR163C, strain tif3, hits give low values",0.91 (active)
same,normalized growth,"S. cerevisiae deletion strains, locus YPR167C, strain met16, hits give low values",0.854 (active)
same,normalized growth,"S. cerevisiae deletion strains, strain wtn01, hits give low values",0.837 (active)
same,normalized growth,"S. cerevisiae strains, strain wild type, hits give low values",0.877 (active)
